# Assay results published in PubChem BioAssay (NCATS).
# Values without a mark were called inactive. Results filed as inconclusive are left out. Calls of active or inactive are those of the source. Unless noted, calls come from the whole dose curve; as a rule, active = well fitted curve in either direction with a large enough effect (not every such curve was filed as active); inconclusive = small, poorly fitted or top-dose-only effect, or another doubt; inactive = flat fitted curve, though single readings scatter.
# Experiments:
# [1] = biological target: Lysosomal acid glucosylceramidase (Homo sapiens) (UniProt P04062); experiment: Glucocerebrosidase-p2 (AID 348; in the data active = potency below about 10 µM; note: potency is the fitted concentration of half-maximal effect); settings: purified GBA, blue fluorogenic substrate, 40 min
# In short: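 Normal human glucocerebrosidase (0.2 nM) with blue fluorogenic substrate (80 uM final) in citrate/phosphate pH 5.9 with 10mM sodium taurocholate, 0.01% tween-20; 40 min RT, NaOH/glycine stop; fluorescence Ex 365/Em 440; AC50 from a titration from 0.6 nM upwards.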
# [2] = AP1 Signaling Pathway (AID 357); settings: ME-180 AP-1-bla reporter, EGF-induced, beta-lactamase ratio, 5 h; at 7.69 µM (top of the series) unless noted;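 note: ME-180 reporter cells stimulated with EGF at its EC50 level; % is set by controls: 0 for no effect and ±100 for the full control effect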
# In short: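 Beta-lactamase reporter under AP-1 response element, ME-180 background. Stimulus: EC50 EGF. Compound exposure 5 h, 37 °C. Detection: CCF4, 2.5 h RT, 460/530 nm. Values: AC50 from titration.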
# [3] = biological target: Cytochrome P450 1A2 (Homo sapiens) (UniProt P05177); experiment: p450-cyp1a2 (AID 410; calls by dose curve; note: potency is the fitted concentration of half-maximal effect;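 for activity change, negative = inhibition: -100% = full effect of reference inhibitor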); settings: recombinant CYP1A2, luciferin-ME demethylation, luminescence; series mostly up to 11.4 µM
# In short: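 O-Demethylation of luciferin 6' methyl ether by human CYP1A2 is monitored as luciferase luminescence. Substrate sits at Km (100uM); enzyme is 20nM. Values are scaled to 57 uM furafylline as maximal inhibition.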
# [4] = NFAT Signaling Pathway (AID 444); settings: Jurkat NFAT-bla M1, carbachol, beta-lactamase ratio, 5 h; at 7.69 µM (top of the series) unless noted;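 note: carbachol stimulus at about its EC50 of 1 µM final; % is set by controls: 0 for no effect and ±100 for the full control effect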
# In short: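 Read-out: CCF4 FRET ratio (460 nm/530 nm) after 1 h RT dye loading, used for %activity and AC50 from titration series. Cells: Jurkat NFAT-β-lactamase/M1 line, treated with compound plus 1 uM carbachol for 5 h, 37 °C.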
# [5] = Stat Signaling Pathway (AID 446); settings: ME-180 (cervical carcinoma) SIE beta-lactamase reporter, IL-6 stimulated, 5 h; at 7.69 µM (top of the series) unless noted;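 note: ME-180 cervical cancer cells given 40 pM IL-6 alongside compound; SIE-controlled beta-lactamase reporter measured as 460/530 nm FRET emission ratio; % is set by controls: 0 for no effect and ±100 for the full control effect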
# In short: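 Overnight-plated ME-180 cells bearing a STAT Inducible Element beta-lactamase reporter; 5 h co-exposure to compound and 40 pM IL-6; values normalized to 300 pM IL-6 and 125 nM JAK inhibitor controls.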
# [6] = biological target: Glucocorticoid receptor (Homo sapiens) (UniProt P04150); experiment: GR-GFP Redistribution (AID 450;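 active = compounds whose dose series gives a full or clear partial fitted curve of increased nuclear translocation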; note: potency is the fitted concentration of half-maximal effect); settings: U2OS GR-GFP nuclear translocation, laser cytometry, 2 h
# [7] = biological target: Glucocorticoid receptor (Homo sapiens) (UniProt P04150); experiment: GR-EFC Redistribution (AID 451; calls by dose curve; note: potency is the fitted concentration of half-maximal effect); settings: CHO-K1 GR-EFC translocation, beta-gal luminescence, 2 h
# In short: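 Translocation of GR-ED fusion to nuclear EA restores b-gal, read by luminescence after 1 h room-temperature detection. Engineered CHO-K1 biosensor cells, 1,000/well, exposed 2 h at 37 C to titrations up to 46 uM final.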
# [8] = biological target: Mitogen-activated protein kinase 10 (Mus musculus) (UniProt Q61831); experiment: JNK3 AlphaScreen Assay (AID 530); settings: JNK3 lysate, c-Jun phosphorylation; series mostly up to 57.1 µM;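 note: kinase came from lysate of stimulated human HepG2 cells; signal reports phosphorylation of biotinylated GST-cJun 1-79 at Ser73 with 10 µM ATP; % is set by controls: 0 for no effect and ±100 for the full control effect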
# In short: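 qHTS titrations with 15 min compound pre-incubation before adding ATP (10 uM final). Read-out: AlphaScreen of Ser73-phosphorylated biotin-GST-cJun using HepG2 lysate JNK3 activated by IL-1β and TNFα.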
# [9] = biological target: 3',5'-cyclic-AMP phosphodiesterase 4B (Homo sapiens) (UniProt Q07343); experiment: qHTS Assay for Inhibitors of PDE-IV (AID 607; active = well fitted activation curve with a large enough effect in the main read-out, with a control signal flat, not every such curve was filed as active; note: % of control where 0% means no effect); settings: HEK293 ACTOne CNG channel cells, membrane potential fluorescence; series mostly up to 22.9 µM
# In short: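 Live HEK293 cells with a modified cyclic nucleotide-gated (CNG) channel report intracellular cAMP via membrane-potential dye fluorescence (ex 535/em 590 nm). Endogenous PDE-IV was targeted. Compounds were tested at up to 22.9 uM final; RO 20-1724 100 uM served as control.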
# [10] = biological target: Cytochrome P450 2C9 (Homo sapiens) (UniProt P11712); experiment: qHTS Assay for Inhibitors and Substrates of Cytochrome P450 2C9 (AID 883; active = well fitted curve in the direction sought with a large enough effect; an effect the other way counts as inactive or inconclusive; note: % is set by controls: 0 for no effect and ±100 for the full control effect; nearly all actives have a fitted effect of over 60% in size); settings: recombinant CYP2C9, luciferin-H luminescence, 60 min; series mostly up to 57.1 µM
# In short: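 Turnover of Luciferin-H (100uM, KM) by 10nM human CYP2C9 was measured over 60 min at 37C with NADPH regeneration; inhibitors and some substrates reduce luminescence. Data normalized to sulphaphenazole 57uM.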
# [11] = biological target: Cytochrome P450 3A4 (Homo sapiens) (UniProt P08684); experiment: qHTS Assay for Inhibitors and Substrates of Cytochrome P450 3A4 (AID 884; active = well fitted curve in the direction sought with a large enough effect; an effect the other way counts as inactive or inconclusive; note: potency is the fitted concentration of half-maximal effect; nearly all actives have a fitted effect of over 50% in size); settings: recombinant CYP3A4, Luciferin-PPXE luminescence; series mostly up to 57.1 µM
# In short: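 Luminescent readout of luciferin produced by CYP3A4 (20 nM) dealkylation of Luciferin-PPXE, 25 uM (its KM). NADPH-driven reaction ran 60 min at RT after 10 min compound preincubation; data scaled to 57 uM ketoconazole as 100% inhibition.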
# [12] = biological target: Cytochrome P450 3A4 (Homo sapiens) (UniProt P08684); experiment: qHTS Assay for Activators of Cytochrome P450 3A4 (AID 885; active = well fitted curve in the direction sought with a large enough effect; an effect the other way counts as inactive or inconclusive; note: nearly all actives have a fitted effect of over 65% in size); settings: recombinant CYP3A4, Luciferin-PPXE luminescence, 60 min; series mostly up to 57.1 µM
# In short: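 Using 20nM recombinant human CYP3A4 in potassium phosphate (200mM), substrate Luciferin-PPXE at 25uM, luminescent luciferin detection followed a 60-min RT NADPH reaction; data scaled to 57 uM ketoconazole.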
# [13] = biological target: Cytochrome P450 2C19 (Homo sapiens) (UniProt P33261); experiment: qHTS Assay for Inhibitors and Substrates of Cytochrome P450 2C19 (AID 899; active = well fitted curve in the direction sought with a large enough effect; an effect the other way counts as inactive or inconclusive; note: potency is the fitted concentration of half-maximal effect; nearly all actives have a fitted effect of over 60% in size); settings: recombinant CYP2C19, luciferin-H EGE luminescence; series mostly up to 11.4 µM
# In short: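 Reactions contain 5nM enzyme, 10uM Luciferin-H EGE (KM) and 50mM KPO4; compound preincubates 10 min at 37C, NADPH regeneration starts turnover for 60 min. Luminescence after detection reagent gives activity.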
# Chain of Glucocorticoid receptor (Homo sapiens) (P04150 whole entry, looked up, the tested form may be a part): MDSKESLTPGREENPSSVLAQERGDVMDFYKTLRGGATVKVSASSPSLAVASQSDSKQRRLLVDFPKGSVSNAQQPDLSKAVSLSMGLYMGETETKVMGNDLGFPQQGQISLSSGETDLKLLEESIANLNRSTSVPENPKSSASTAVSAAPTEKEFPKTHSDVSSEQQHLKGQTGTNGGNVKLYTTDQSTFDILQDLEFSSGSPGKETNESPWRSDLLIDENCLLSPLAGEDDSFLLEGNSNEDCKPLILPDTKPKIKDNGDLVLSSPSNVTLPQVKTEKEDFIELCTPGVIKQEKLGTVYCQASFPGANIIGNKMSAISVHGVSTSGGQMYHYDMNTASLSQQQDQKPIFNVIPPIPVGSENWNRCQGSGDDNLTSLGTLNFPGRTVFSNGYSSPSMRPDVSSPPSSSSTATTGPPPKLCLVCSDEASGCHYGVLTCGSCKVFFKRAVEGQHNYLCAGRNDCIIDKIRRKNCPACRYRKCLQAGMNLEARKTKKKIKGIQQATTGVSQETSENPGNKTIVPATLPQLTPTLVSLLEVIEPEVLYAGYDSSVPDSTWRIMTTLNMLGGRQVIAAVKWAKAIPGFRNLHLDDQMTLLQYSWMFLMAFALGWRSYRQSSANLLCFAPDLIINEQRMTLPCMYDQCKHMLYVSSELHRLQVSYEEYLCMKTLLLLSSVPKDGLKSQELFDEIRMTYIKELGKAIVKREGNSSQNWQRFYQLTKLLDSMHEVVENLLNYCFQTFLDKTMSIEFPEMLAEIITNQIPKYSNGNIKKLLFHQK
# Chain of Lysosomal acid glucosylceramidase (Homo sapiens) (P04062 whole entry, looked up): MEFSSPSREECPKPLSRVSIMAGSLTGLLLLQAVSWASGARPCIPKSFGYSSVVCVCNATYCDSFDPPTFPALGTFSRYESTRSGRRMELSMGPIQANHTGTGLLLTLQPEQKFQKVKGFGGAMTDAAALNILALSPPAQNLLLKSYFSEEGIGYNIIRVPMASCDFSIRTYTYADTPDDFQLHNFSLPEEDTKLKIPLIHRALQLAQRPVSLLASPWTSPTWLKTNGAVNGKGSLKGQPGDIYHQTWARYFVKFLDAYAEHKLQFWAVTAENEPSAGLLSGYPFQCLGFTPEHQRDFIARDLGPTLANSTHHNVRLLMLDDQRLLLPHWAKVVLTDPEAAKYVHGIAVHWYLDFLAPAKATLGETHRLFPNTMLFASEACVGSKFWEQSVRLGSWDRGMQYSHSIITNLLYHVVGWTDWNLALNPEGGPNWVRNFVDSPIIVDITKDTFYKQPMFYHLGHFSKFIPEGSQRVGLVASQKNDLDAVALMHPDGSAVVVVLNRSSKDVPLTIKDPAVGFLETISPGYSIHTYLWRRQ
# Chain of 3',5'-cyclic-AMP phosphodiesterase 4B (Homo sapiens) (Q07343 whole entry, looked up): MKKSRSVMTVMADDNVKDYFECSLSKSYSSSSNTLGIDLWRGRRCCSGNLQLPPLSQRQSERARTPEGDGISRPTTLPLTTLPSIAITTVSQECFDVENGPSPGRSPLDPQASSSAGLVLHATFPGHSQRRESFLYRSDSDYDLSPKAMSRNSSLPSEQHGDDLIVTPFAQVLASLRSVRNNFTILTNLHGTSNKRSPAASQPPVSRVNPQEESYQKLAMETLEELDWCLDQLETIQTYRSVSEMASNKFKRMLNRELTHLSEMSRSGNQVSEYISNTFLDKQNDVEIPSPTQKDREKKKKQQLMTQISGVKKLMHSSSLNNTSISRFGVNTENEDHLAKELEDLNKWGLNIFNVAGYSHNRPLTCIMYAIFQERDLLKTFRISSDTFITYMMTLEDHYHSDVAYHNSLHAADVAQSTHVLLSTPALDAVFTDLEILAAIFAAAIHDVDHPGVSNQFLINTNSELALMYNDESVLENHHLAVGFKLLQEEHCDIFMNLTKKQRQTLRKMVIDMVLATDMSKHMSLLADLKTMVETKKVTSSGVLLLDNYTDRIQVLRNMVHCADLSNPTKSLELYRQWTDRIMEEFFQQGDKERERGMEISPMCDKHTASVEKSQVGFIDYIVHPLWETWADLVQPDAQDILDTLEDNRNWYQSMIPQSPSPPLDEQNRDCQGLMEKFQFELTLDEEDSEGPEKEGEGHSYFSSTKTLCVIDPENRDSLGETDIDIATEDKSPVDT
# Chain of Cytochrome P450 1A2 (Homo sapiens) (P05177 whole entry, looked up): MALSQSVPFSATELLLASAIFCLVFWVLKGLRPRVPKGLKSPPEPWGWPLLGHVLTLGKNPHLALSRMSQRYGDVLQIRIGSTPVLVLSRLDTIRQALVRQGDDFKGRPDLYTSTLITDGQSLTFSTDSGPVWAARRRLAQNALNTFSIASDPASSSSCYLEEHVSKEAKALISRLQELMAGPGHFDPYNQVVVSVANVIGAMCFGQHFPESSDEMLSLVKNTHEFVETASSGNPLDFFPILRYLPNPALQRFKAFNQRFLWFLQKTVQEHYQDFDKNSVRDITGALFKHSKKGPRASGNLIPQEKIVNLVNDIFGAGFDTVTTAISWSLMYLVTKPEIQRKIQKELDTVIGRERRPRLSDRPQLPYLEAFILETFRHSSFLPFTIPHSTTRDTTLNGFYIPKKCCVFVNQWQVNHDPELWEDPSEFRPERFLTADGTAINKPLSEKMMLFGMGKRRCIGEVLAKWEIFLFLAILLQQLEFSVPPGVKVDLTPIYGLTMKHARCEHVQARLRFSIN
# Chain of Cytochrome P450 3A4 (Homo sapiens) (P08684 whole entry, looked up): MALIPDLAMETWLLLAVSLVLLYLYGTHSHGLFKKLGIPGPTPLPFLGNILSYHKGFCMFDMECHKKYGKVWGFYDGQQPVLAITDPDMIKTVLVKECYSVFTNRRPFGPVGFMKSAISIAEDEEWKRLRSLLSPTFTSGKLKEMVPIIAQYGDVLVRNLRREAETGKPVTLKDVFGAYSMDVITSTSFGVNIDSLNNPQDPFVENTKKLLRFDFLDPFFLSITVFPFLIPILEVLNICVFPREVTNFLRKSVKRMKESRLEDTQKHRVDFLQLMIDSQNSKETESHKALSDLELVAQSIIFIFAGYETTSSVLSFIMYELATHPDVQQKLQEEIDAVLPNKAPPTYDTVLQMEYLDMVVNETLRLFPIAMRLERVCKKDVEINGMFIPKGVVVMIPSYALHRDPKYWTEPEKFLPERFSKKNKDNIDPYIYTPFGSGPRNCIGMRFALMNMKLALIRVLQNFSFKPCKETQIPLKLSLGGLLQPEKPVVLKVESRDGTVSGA
# Chain of Cytochrome P450 2C9 (Homo sapiens) (P11712 whole entry, looked up): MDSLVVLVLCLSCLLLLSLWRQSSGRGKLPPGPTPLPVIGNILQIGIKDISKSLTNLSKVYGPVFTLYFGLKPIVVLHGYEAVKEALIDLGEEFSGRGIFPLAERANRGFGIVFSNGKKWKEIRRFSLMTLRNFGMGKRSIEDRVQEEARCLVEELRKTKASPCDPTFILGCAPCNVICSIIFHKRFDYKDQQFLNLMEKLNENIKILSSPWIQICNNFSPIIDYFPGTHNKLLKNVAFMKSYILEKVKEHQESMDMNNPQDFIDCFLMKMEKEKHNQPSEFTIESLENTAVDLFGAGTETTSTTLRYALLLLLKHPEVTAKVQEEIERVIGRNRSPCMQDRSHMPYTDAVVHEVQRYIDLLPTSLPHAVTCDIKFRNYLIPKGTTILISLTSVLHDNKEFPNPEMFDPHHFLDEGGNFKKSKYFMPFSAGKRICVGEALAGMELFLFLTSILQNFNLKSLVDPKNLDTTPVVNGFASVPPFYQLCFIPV
# Chain of Cytochrome P450 2C19 (Homo sapiens) (P33261 whole entry, looked up): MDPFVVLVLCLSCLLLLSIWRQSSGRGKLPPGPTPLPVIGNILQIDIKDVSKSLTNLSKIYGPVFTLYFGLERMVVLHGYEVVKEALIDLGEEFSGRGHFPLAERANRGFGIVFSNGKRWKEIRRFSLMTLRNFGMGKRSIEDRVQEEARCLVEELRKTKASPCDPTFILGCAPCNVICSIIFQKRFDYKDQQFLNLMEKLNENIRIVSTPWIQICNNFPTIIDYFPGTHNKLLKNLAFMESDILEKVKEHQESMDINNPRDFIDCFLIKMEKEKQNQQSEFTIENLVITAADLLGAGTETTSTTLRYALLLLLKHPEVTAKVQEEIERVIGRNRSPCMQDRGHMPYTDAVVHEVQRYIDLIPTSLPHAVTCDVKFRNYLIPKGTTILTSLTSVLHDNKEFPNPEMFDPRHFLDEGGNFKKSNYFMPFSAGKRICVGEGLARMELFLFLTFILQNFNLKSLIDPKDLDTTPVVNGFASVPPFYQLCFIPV
SMILES,Potency [1] [µM],"activity change, negative = inhibition [2] [%]",Potency [3],"activity change, negative = inhibition [4] [%]","activity, negative = inhibition [5] [%]",Potency [6] [µM],Potency [7] [µM],"activity change, negative = inhibition [8]",outcome [9],"activity change, negative = inhibition [10]",Potency [11],"activity change, positive = activation [12]",Potency [13],"activity change, negative = inhibition [3]"
Cc1nc2ccccc2cc1C[N+]12CN3CN(CN(C3)C1)C2,> 11.4,-8.29,0.631 µM (active),6.19,6.99,> 46,> 9.22,0.875% [at 11.4 µM],inactive,,,,,
C[C@@H](Cc1ccc(Cl)cc1Cl)NO,> 11.4,3.86,0.251 µM (active),-11.6,-0.402,> 46,> 9.22,2.58% [at 11.4 µM],inactive,,,,,
[N-]=[N+]=CC(=O)CC[C@H](N)C(=O)O,> 11.4,6.38,inactive,-6.88,6.39,> 46,> 9.22,31.7% [at 11.4 µM],inactive,,,,,
CO[C@H]1[C@H](O)[C@H](O[C@@H]2[C@H](Oc3cccc4c(O)c5c(=O)oc6ccc(C)c7c(=O)oc(c34)c5c67)O[C@@H](C)[C@H](O)[C@H]2O)O[C@@H](C)[C@@H]1O,> 11.4,1.4,inactive,10.4,7.37,> 46,> 9.22,1.22% [at 11.4 µM],inactive,,,,,
O=P(O)(O)CCP(=O)(O)O,> 11.4,-10.9,inactive,7.15,11.8,> 46,> 9.22,-1.32% [at 11.4 µM],inactive,,,,,
O=C(O)CSCC(=O)O,> 11.4,-1.42,inactive,2.38,7.17,> 46,> 9.22,8.86% [at 11.4 µM],inactive,,,,,
NCCc1ccc(S(=O)(=O)O)cc1[N+](=O)[O-],> 11.4,-10.6,inactive,-27.3,1.75,> 46,> 9.22,10.9% [at 11.4 µM],inactive,,,,,
COc1cc2c(cc1OC)[C@@]13CCN4CC5=CCO[C@H](CC(=O)O)[C@@H]([C@H]1N2)[C@H]5C[C@H]43,> 11.4,-1.41,inactive,9.02,1.37,> 46,> 9.22,4.42% [at 11.4 µM],inactive,,,,,
C[C@@]12CC[C@H](O[C@@H]3O[C@H](CO)[C@@H](O)[C@H](O)[C@@H]3O)C[C@@H]1CC[C@H]1[C@H]2CC[C@@]2(C)[C@@H](C3=CCOC3=O)CC[C@]12O,> 11.4,-9.15,inactive,2.85,12.3,> 46,> 9.22,8.37% [at 11.4 µM],inactive,,,,,
C[C@@H]1CC[C@@H]2N(C1)C[C@H]1[C@@](O)([C@H](O)C[C@]3(O)[C@H]4CC[C@H]5[C@]6(O)O[C@]4(C[C@]13O)[C@@]5(C)CC[C@@H]6O)[C@@]2(C)O,> 11.4,0.655,inactive,4.97,-1.33,> 46,> 9.22,4.3% [at 11.4 µM],inactive,,,,,
Cc1ccc(C2(c3ccc(C)c(O)c3C)CCN(C)CC2)c(C)c1O,> 11.4,2.94,5.01 µM (active),3.1,3.48,> 46,,1.97% [at 11.4 µM],inactive,,,,,
Cc1ccc(OP(=O)(Oc2ccc(C)cc2)N2C=Cc3ccccc3[C@H]2C#N)cc1,> 11.4,0.753,3.98 µM (active),-17.9,-13.5,> 46,> 9.22,7.39% [at 11.4 µM],inactive,45.9% [at 11.4 µM],2.51 µM (active),-91.2% [at 11.4 µM],2.51 µM (active),
O=C(O)/C=C\c1ccc[c]([Sb](=[O])([OH])[OH])c1,> 11.4,-8.12,,12.6,-20.4,> 46,,3.13% [at 11.4 µM],inactive,,,,,-9.5% [at 2.29 µM]
